According to PubChem BioAssay AID1159580 (chemical genetic matrix, 2015):
Hit rate of the full screen: of about 5,500 compounds, about 2,000 (36%) were called active. Inconclusive results (about 18%) are left out. No stated cut-off is given here; in the data, active means normalized growth mostly below about 0.91 (no sharp cut-off); inconclusive means no clear call, values can overlap the other calls; inactive means mostly above about 0.92. The list shows a part of the results.

Assay: chemical genetic growth profiling, strain panel (AID 1159580);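 further: tested at 20 µM; growth read once vehicle control cultures reached saturation at 30 °C; 1 = growth at the plate median or of vehicle wells; lower values mean less growth of the strain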
Conditions: growth OD

Measured: normalized growth

COc1cc2cc[n+]3cc4c(OC)c(OC)ccc4cc3c2cc1OC
inactive: S. cerevisiae deletion strains, locus YJR075W, strain HOC1, hits give low values 0.979 | S. cerevisiae deletion strains, locus YKL009W, strain mrt4, hits give low values 0.965 | S. cerevisiae deletion strains, locus YKL068W, hits give low values 0.963 | S. cerevisiae deletion strains, locus YKL085W, strain MDH1 (second series), hits give low values 0.992 | S. cerevisiae deletion strains, locus YKL085W, strain MDH1, hits give low values 0.992 | S. cerevisiae deletion strains, locus YKL160W, strain elf1, hits give low values 0.976 | S. cerevisiae deletion strains, locus YKL190W, strain CNB1, hits give low values 0.982 | S. cerevisiae deletion strains, locus YKR001C, strain vps1, hits give low values 0.99 | S. cerevisiae deletion strains, locus YKR026C, strain gcn3, hits give low values 0.985 | S. cerevisiae deletion strains, locus YKR091W, strain srl3, hits give low values 0.976 | S. cerevisiae deletion strains, locus YLL001W, strain dnm1, hits give low values 0.965 | S. cerevisiae deletion strains, locus YLL026W, hits give low values 0.97 | S. cerevisiae deletion strains, locus YLL041C, strain sdh2, hits give low values 0.99 | S. cerevisiae deletion strains, locus YLR027C, strain aat2, hits give low values 0.962 | S. cerevisiae deletion strains, locus YLR039C, strain RIC1, hits give low values 0.938 | S. cerevisiae deletion strains, locus YLR058C, strain SHM2, hits give low values 0.985 | S. cerevisiae deletion strains, locus YLR102C, strain apc9, hits give low values 0.959 | S. cerevisiae deletion strains, locus YLR113W, strain HOG1, hits give low values 1.02 | S. cerevisiae deletion strains, locus YLR221C, strain rsa3, hits give low values 0.968 | S. cerevisiae deletion strains, locus YLR258W, strain gsy2, hits give low values 0.993 | S. cerevisiae deletion strains, locus YLR262C, strain YPT6 (second series), hits give low values 1.01 | S. cerevisiae deletion strains, locus YLR262C, strain YPT6, hits give low values 0.926 | S. cerevisiae deletion strains, locus YLR268W, strain sec22, hits give low values 1 | S. cerevisiae deletion strains, locus YLR320W, strain mms22, hits give low values 0.979 | S. cerevisiae deletion strains, locus YLR330W, strain CHS5, hits give low values 0.977 | S. cerevisiae deletion strains, locus YLR342W, strain FKS1 (second series), hits give low values 0.96 | S. cerevisiae deletion strains, locus YLR342W, strain FKS1, hits give low values 0.981 | S. cerevisiae deletion strains, locus YLR357W, strain rsc2, hits give low values 0.95 | S. cerevisiae deletion strains, locus YLR370C, strain arc18, hits give low values 0.981 | S. cerevisiae deletion strains, locus YLR371W, strain rom2, hits give low values 0.952 | S. cerevisiae deletion strains, locus YLR384C, strain iki3, hits give low values 0.977 | S. cerevisiae deletion strains, locus YLR418C, strain cdc73, hits give low values 1 | S. cerevisiae deletion strains, locus YML016C, strain PPZ1, hits give low values 0.985 | S. cerevisiae deletion strains, locus YML032C, strain rad52, hits give low values 0.955 | S. cerevisiae deletion strains, locus YML120C, strain ndi1, hits give low values 0.978 | S. cerevisiae deletion strains, locus YML124C, strain tub3, hits give low values 0.985 | S. cerevisiae deletion strains, locus YMR058W, strain fet3, hits give low values 0.973 | S. cerevisiae deletion strains, locus YMR078C, strain ctf18, hits give low values 0.986 | S. cerevisiae deletion strains, locus YMR125W, strain sto1, hits give low values 0.938 | S. cerevisiae deletion strains, locus YMR129W, hits give low values 0.987 | S. cerevisiae deletion strains, locus YMR205C, strain PFK2, hits give low values 0.961 | S. cerevisiae deletion strains, locus YMR223W, strain ubp8, hits give low values 0.97 | S. cerevisiae deletion strains, locus YMR231W, strain pep5, hits give low values 0.988 | S. cerevisiae deletion strains, locus YMR263W, strain SAP30, hits give low values 0.988 | S. cerevisiae deletion strains, locus YMR307W, strain GAS1, hits give low values 1.1 | S. cerevisiae deletion strains, locus YNL067W, strain RPL9B, hits give low values 0.982 | S. cerevisiae deletion strains, locus YNL071W, strain lat1, hits give low values 0.988 | S. cerevisiae deletion strains, locus YNL128W, strain TEP1, hits give low values 0.995 | S. cerevisiae deletion strains, locus YNL153C, strain GIM3, hits give low values 0.999 | S. cerevisiae deletion strains, locus YNL183C, strain NPR1, hits give low values 0.95 | S. cerevisiae deletion strains, locus YNL209W, strain ssb2, hits give low values 0.982 | S. cerevisiae deletion strains, locus YNL233W, strain BNI4, hits give low values 1 | S. cerevisiae deletion strains, locus YNL248C, strain rpa49, hits give low values 0.968 | S. cerevisiae deletion strains, locus YNL250W, strain rad50, hits give low values 0.968 | S. cerevisiae deletion strains, locus YNL271C, strain bni1, hits give low values 0.975 | S. cerevisiae deletion strains, locus YNL298W, strain CLA4, hits give low values 0.984 | S. cerevisiae deletion strains, locus YNL307C, strain MCK1, hits give low values 0.985 | S. cerevisiae deletion strains, locus YNL322C, strain KRE1 (second series), hits give low values 0.959 | S. cerevisiae deletion strains, locus YNL322C, strain KRE1, hits give low values 0.98 | S. cerevisiae deletion strains, locus YNR049C, strain mso1, hits give low values 0.972 | S. cerevisiae deletion strains, locus YNR052C, strain pop2, hits give low values 0.98 | S. cerevisiae deletion strains, locus YOL006C, strain TOP1, hits give low values 1.02 | S. cerevisiae deletion strains, locus YOL012C, strain htz1 0.901 | S. cerevisiae deletion strains, locus YOL147C, strain pex11, hits give low values 0.988 | S. cerevisiae deletion strains, locus YOR001W, strain rrp6, hits give low values 0.987 | S. cerevisiae deletion strains, locus YOR061W, strain CKA2, hits give low values 0.98 | S. cerevisiae deletion strains, locus YOR069W, strain VPS5, hits give low values 0.993 | S. cerevisiae deletion strains, locus YOR070C, strain gyp1, hits give low values 0.984 | S. cerevisiae deletion strains, locus YOR080W, strain dia2, hits give low values 0.965 | S. cerevisiae deletion strains, locus YOR083W, strain WHI5, hits give low values 0.964 | S. cerevisiae deletion strains, locus YOR106W, strain vam3, hits give low values 0.998 | S. cerevisiae deletion strains, locus YOR136W, strain idh2, hits give low values 0.986 | S. cerevisiae deletion strains, locus YOR144C, strain elg1, hits give low values 0.983 | S. cerevisiae deletion strains, locus YOR184W, strain ser1, hits give low values 0.933 | S. cerevisiae deletion strains, locus YOR231W, strain MKK1, hits give low values 1.03 | S. cerevisiae deletion strains, locus YOR265W, strain rbl2, hits give low values 0.989 | S. cerevisiae deletion strains, locus YOR270C, strain vph1, hits give low values 0.937 | S. cerevisiae deletion strains, locus YOR290C, strain snf2, hits give low values 0.946 | S. cerevisiae deletion strains, locus YOR316C, strain cot1, hits give low values 0.988 | S. cerevisiae deletion strains, locus YPL051W, strain arl3, hits give low values 0.997 | S. cerevisiae deletion strains, locus YPL055C, strain LGE1, hits give low values 0.984 | S. cerevisiae deletion strains, locus YPL078C, strain atp4, hits give low values 0.986 | S. cerevisiae deletion strains, locus YPL106C, strain sse1, hits give low values 0.953 | S. cerevisiae deletion strains, locus YPL240C, strain hsp82, hits give low values 0.982 | S. cerevisiae deletion strains, locus YPL256C, strain CLN2, hits give low values 1.03 | S. cerevisiae deletion strains, locus YPR119W, strain clb2, hits give low values 0.979 | S. cerevisiae deletion strains, locus YPR141C, strain kar3, hits give low values 0.988 | S. cerevisiae deletion strains, locus YPR163C, strain tif3, hits give low values 0.988 | S. cerevisiae deletion strains, locus YPR167C, strain met16, hits give low values 0.984 | S. cerevisiae deletion strains, strain wtn01, hits give low values 0.971 | S. cerevisiae strains, strain wild type, hits give low values 0.985
